Most compounds without a hit are left out; they make up all but 28% or so of the library.
CYP2C9 act: increases human cytochrome P450 2C9 activity; recombinant CYP2C9, luciferin-H conversion, luminescence; stronger effect = higher value; factor 1 = untreated enzyme, 0 = blocked; activation factor at 5 µM; 1.4% of 96,000 active; AID 1024;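 active = activation factor of 2 or more for CYP2C9 at a 5 µM dose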
Mac1 fbg enh: CD11b/CD18-fibrinogen binding enhancement; K562 CD11b/CD18 adhesion to fibrinogen, ATPlite luminescence; activation, % at 10 µM; 0.07% of 93,000 active; AID 1499;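 active = 10 µM primary screen giving 50% or more activity, confirmed by 40% or more on retest at that dose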
Target sequence (P05107 whole entry, looked up, other chains not shown): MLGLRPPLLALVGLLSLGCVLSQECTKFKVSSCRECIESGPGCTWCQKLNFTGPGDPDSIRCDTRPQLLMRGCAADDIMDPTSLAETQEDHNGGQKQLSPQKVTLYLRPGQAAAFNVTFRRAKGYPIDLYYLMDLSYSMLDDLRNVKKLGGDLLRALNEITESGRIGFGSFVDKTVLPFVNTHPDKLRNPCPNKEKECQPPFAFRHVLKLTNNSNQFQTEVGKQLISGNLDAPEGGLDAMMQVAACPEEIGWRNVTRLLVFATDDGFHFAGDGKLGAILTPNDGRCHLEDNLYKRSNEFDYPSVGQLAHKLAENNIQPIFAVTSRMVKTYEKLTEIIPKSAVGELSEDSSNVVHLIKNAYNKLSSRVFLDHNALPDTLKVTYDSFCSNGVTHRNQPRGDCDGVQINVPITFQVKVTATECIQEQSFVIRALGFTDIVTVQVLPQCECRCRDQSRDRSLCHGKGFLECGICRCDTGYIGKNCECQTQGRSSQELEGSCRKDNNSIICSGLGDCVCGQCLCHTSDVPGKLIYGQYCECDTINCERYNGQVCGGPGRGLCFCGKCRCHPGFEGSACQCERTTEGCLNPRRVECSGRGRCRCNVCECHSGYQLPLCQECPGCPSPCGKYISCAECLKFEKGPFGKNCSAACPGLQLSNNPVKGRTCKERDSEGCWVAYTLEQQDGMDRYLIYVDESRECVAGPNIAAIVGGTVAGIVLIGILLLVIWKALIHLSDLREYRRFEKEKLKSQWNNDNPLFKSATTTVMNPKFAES
CYP2C19 inhib: human CYP2C19 inhibition | CYP2C19 Supersomes, luciferin-H EGE luminescence, 30 min | inhibition, % at 5 µM | 21% of 96,000 active | P33261 | AID 778;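 active = CYP2C19 inhibition above a set limit at 5 µM in the primary screen, cut at about 50% in these data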
CYP2C19 activ: activators of human cytochrome P450 2C19 | P33261 | 96,000 tested, under 10 active | recombinant CYP2C19, luciferin-H EGE luminescence; stronger effect = higher value; 0 = fully inhibited enzyme, 1 = untreated enzyme | activation factor at 5 µM;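 active = activation factor of at least 2 at 5 µM in the primary screen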
CYP2C9 inh: blocks human cytochrome P450 2C9. inhibition, % at 5 µM. CYP2C9 Supersomes, luciferin-H conversion, luminescence. 20% of 96,000 active;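 active = blocking of liver enzyme CYP2C9 beyond about 50% at 5 µM, limit read from the data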
Mac1 fbg inh: CD11b/CD18-fibrinogen binding inhibition; P05107+P11215; K562 CD11b/CD18 adhesion to fibrinogen, ATPlite luminescence; Mn2+ added to activate the integrin; inhibition, % at 10 µM; 0.54% of 93,000 active; AID 1497;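 active = primary inhibition of 50% or more at 10 µM, then 40% or more on retest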
Each line names hits and unclear results; the compound was inactive in the other large screens.

CCCOc1ccc(C(=O)CCC(=O)OCC(=O)N2CC(=O)Nc3ccccc32)cc1	none
O=C(CCl)c1ccc(Cc2ncc(C(F)(F)F)cc2Cl)s1	none
Cn1ncc2c(NNC(=O)c3ccccc3Cl)ncnc21	none (no result: CYP2C9 act, CYP2C19 inhib, CYP2C19 activ, CYP2C9 inh)
COc1ccccc1S(=O)(=O)Cc1ccc(C(=O)NCCN2CCCCCC2)o1	none
CCN(C(=O)[C@@H]1CCCN1C(=O)c1cccs1)c1nc2cc(Cl)ccc2s1	none (no result: CYP2C9 act, CYP2C19 inhib, CYP2C19 activ, CYP2C9 inh)
CCOCCCNC(=O)C(NC(=O)CNC(=O)c1ccccc1)c1ccccc1 (stereo unspecified)	none
CCOC(=O)c1c(C(F)(F)C(F)(F)C(F)(F)C(F)(F)F)n[nH]c1C	CYP2C19 inhib 95, CYP2C9 inh 92
COc1ccc(C)cc1N(C(=O)CNC(=O)c1ccco1)C(C(=O)NC1CCCC1)c1cccnc1 (stereo unspecified)	none
Cn1c(=O)c2ncn(CC(=O)Nc3cccc(-c4nc5ccccc5s4)c3)c2n(C)c1=O	CYP2C9 inh 50.5
O=C1NCCCC1C(=O)N/N=C/c1ccccc1 (stereo unspecified)	none
COCCOC(=O)C1=C(C)NC(=O)NC1c1cn(-c2ccccc2)nc1-c1cccs1 (stereo unspecified)	CYP2C19 inhib 76, CYP2C9 inh 70
COc1cccc(C2NC(=O)NC(O)(C(F)(F)F)C2C(=O)c2cccnc2)c1OC (stereo unspecified)	CYP2C19 inhib 91.9
CN1CCC(N(C)C(=O)c2ccccc2Nc2ccc(SC(F)F)cc2)CC1	none
CN(C)C(CNS(=O)(=O)c1ccc(Cl)cc1)c1cccnc1 (stereo unspecified)	CYP2C19 inhib 52
Cc1cccc2cc(C#N)c(SCC(=O)N3CCC(C)CC3)nc12	CYP2C9 inh 59
CC1CCCC(C)N1C(=O)c1cc(F)c(F)cc1Cl (stereo unspecified)	CYP2C19 inhib 59
CC1=Nn2c(nnc2-c2ccc(F)cc2)SC1	none
Cc1cc(C#N)c(C)n1-c1cc(S(=O)(=O)N2CCOCC2)ccc1N1CCCC1	CYP2C9 inh 73
CCc1nnc(NC(=O)CSc2nnc(-c3ccco3)n2C)s1	none
CCCOc1ccc(C(C(=O)OCCN(CC)CC)c2ccccc2)cc1 (stereo unspecified)	none
Nc1nc(CSCc2ccccc2)nc(N2CCOCC2)n1	CYP2C19 inhib 91.8
COc1ccc(OC)c(NC(=O)C2CC(=O)N(c3ccc(Br)cc3)C2)c1 (stereo unspecified)	CYP2C19 inhib 86, CYP2C9 inh 84
CCCn1c(SCC(=O)c2c[nH]c3ccccc23)nnc1-c1ccncc1	none (no result: CYP2C9 act, CYP2C19 inhib, CYP2C19 activ, CYP2C9 inh)
CN(C)S(=O)(=O)N1CCN(c2ccccc2Cl)CC1	CYP2C19 inhib 91.6, CYP2C9 inh 81.3
COCC(=O)Nc1cc(C(=O)Nc2ccccc2C)ccc1Cl	none
CCOC(=O)c1sc(Nc2ccc(C)cc2C)nc1C	CYP2C9 inh 88
Cc1nc2cc(N3CCOCC3)c(NC(=O)C3CC3)cc2c(=O)n1Cc1ccccc1	none
CN(CC(=O)Nc1nc2ccccc2s1)S(=O)(=O)c1ccccc1	CYP2C19 inhib 52
CCOc1ccc(NS(=O)(=O)c2ccc(NC(=O)C3CCCO3)cc2)cc1 (stereo unspecified)	none
O=C(/C=C/c1ccc(Cl)cc1)N(Cc1ccccc1)C1CCS(=O)(=O)C1 (stereo unspecified)	none (no result: CYP2C9 act, CYP2C19 inhib, CYP2C19 activ, CYP2C9 inh)
CS(=O)(=O)N(CC(=O)Nc1ccc2c(c1)OCCO2)Cc1ccc(Cl)cc1	none
CC(=O)N1c2c(cc(Br)cc2S(=O)(=O)N2CCOCC2)CC1C (stereo unspecified)	none
O=C(Nc1cccnc1Cl)C1c2ccccc2Oc2ccccc21	CYP2C19 inhib 70 (no result: Mac1 fbg enh, Mac1 fbg inh)
CC(C)(C)c1ccc(-c2nnc(SCCN3C(=O)c4ccccc4C3=O)o2)cc1	CYP2C19 inhib 78.3, CYP2C9 inh 83.7
COc1cccc(NC(=O)CSc2nc3ccccc3cc2Cc2ccccc2)c1	CYP2C19 inhib 93.9, CYP2C9 inh 67.8 (no result: Mac1 fbg enh, Mac1 fbg inh)
O=S(=O)(c1ccc(Cl)s1)N1CCN(C/C=C/c2ccccc2)CC1	CYP2C19 inhib 78, CYP2C9 inh 80
COCCn1c(SCC#N)nnc1-c1ccc2c(c1)OCO2	none
O=S(=O)(c1ccc(Cl)s1)N1CCC(Cc2ccccc2)CC1	CYP2C9 inh 68
COc1cc(S(=O)(=O)NCC2CCCO2)c(OC)cc1Cl (stereo unspecified)	CYP2C19 inhib 66
CCSc1nnc([C@@H]2CCCN2C(=O)OC(C)(C)C)o1	none
c1ccc(-c2noc(CSc3nnnn3-c3ccccc3)n2)cc1	CYP2C19 inhib 63, CYP2C9 inh 54
CCCCN(CC)C(=O)Cc1c(C(=O)O)[nH]c2ccc(Cl)cc12	CYP2C19 inhib 96, CYP2C9 inh 95
